Each structure is given as a SMILES string. Several values for one entry are separate records, joined by “and”; a condition that tells them apart may be missing. Equal values may be shown once. About 610 (9.5%) of roughly 6,400 compounds were called active. No stated cut-off is given here; in the data, active means activity change below about -70%; inconclusive means no clear call, values can overlap the other calls; inactive means above that. The list comes from a sample in which actives are over-represented; it also holds similar structures and randomly drawn compounds. Some structures have more than one record in an assay (separate samples or runs), and their calls can disagree.

This assay in a line: T. gondii ME49Luc in HeLa cells, luciferase assay, 72 h, no IFN-y (AID 1259421). Particulars: stronger effect = lower value, concentration not given here.
Regarding `Cc1cc(OCCN2CCOCC2)nn1-c1ccc2ccccc2c1`, the activity change, negative = inhibition is 13.6% (inactive).
As for `C/C=N/N(C)C=O`, the figure is 3.01% (inactive); as for `C[C@]12CC[C@@H]3c4ccc(O)cc4CC[C@H]3[C@@H]1CC[C@@H]2O`, -81.4% (active) and -83.1% (active).
Under `CC1(C)[C@@H](O[C@H]2O[C@H](C(=O)O)[C@@H](O)[C@H](O)[C@@H]2O[C@@H]2O[C@H](C(=O)O)[C@@H](O)[C@H](O)[C@H]2O)CC[C@@]2(C)[C@H]3C(=O)C=C4[C@@H]5C[C@@](C)(C(=O)O)CC[C@]5(C)CC[C@@]4(C)[C@]3(C)CC[C@@H]12` stands 5.63% (inactive); under `O=S(=O)(O)c1cc(I)c(O)c2ncccc12`, 9.1% (inactive) and 15.9% (inactive).
As for `O=C1CN2Cc3c(ccc(Cl)c3Cl)N=C2N1`, the figure is -78.8% (active) and -0.538% (inactive).
For the compound `CC[C@H]1CN2CCc3cc(OC)c(OC)cc3C2C[C@@H]1CC1NCCc2cc(OC)c(OC)cc21` (stereo partly drawn), the activity change, negative = inhibition is -81.1% (active) and -96.6% (active).
Regarding `COC(=O)C[C@H]1C(C)(C)[C@@H](OC(C)=O)[C@@H]2CC3=C4CC(=O)O[C@@H](c5ccoc5)[C@]4(C)CCC3[C@@]1(C)C2=O` (stereo partly drawn), the activity change, negative = inhibition was 13.2% (inactive).
Under `O=C1Nc2ccc(Br)cc2/C1=C/c1cc2c([nH]1)CCCC2` stands 13.6% (inactive); under `CCC(CC)C(c1ccc(Nc2nc3ccccc3s2)cc1)n1cncn1` (stereo not drawn), 4.5% (inactive).
As for `C#Cc1cccc(Nc2ncnc3cc(OCCOC)c(OCCOC)cc23)c1`, the figure is -1.64% (inactive) and -10.5% (inactive); as for `CC(C)(C)c1ccc(-c2nc3ccccc3[nH]2)cc1`, -87.4% (active).
As for `CCCC(CCC)C(=O)OC1C[C@H]2CC[C@@H](C1)[N+]2(C)C` (stereo partly drawn), the figure is 9.62% (inactive); as for `CC(=O)N(C)C1(c2ccccc2)CCN(CCC[C@]2(c3ccc(Cl)c(Cl)c3)CCCN(C(=O)c3ccccc3)C2)CC1`, -7.4% (inactive); as for `CC(NC(=O)CCc1nc2ccccc2c(=O)[nH]1)c1ccccc1` (stereo not drawn), 4.68% (inactive).
For `c1ccc(C(NCc2cccnc2)(c2ccccc2)c2ccccc2)cc1`, the activity change, negative = inhibition was 3.97% (inactive) and 35.4% (inactive).
As to `CCCc1ncc(C(=O)O)s1`, the activity change, negative = inhibition was 6.47% (inactive).
Regarding `CC(C)(C)CC(=O)OCC(=O)[C@@]1(O)CCC2C3CCC4=CC(=O)C=C[C@]4(C)C3[C@@H](O)C[C@@]21C` (stereo partly drawn), the activity change, negative = inhibition is -8.37% (inactive).
As for `CC(=O)O[C@H]1Cc2ccccc2N(C(N)=O)c2ccccc21`, the figure is 8.82% (inactive); as for `Cn1c(=O)n(-c2ccc(C(C)(C)C#N)cc2)c2c3cc(-c4cnc5ccccc5c4)ccc3ncc21`, 13.4% (inactive).
Under `Cc1ccc(C(=O)Nc2ccc(CN3CCN(C)CC3)c(C(F)(F)F)c2)cc1C#Cc1cnc2cccnn12` stands -83% (active).
On to `CO[C@@]1(NC(=O)C2SC(=C(C(N)=O)C(=O)O)S2)C(=O)N2C(C(=O)O)=C(CSc3nnnn3C)CSC21` (stereo partly drawn), for which the activity change, negative = inhibition was 5.67% (inactive).
As for `O=Nc1c(-c2c(O)[nH]c3ccccc23)[nH]c2ccccc12`, the figure is -74.5% (active).
Under `CCn1c(N)c(C(=O)NC)c(=O)c2ccc(C#C[C@@](C)(O)COC)nc21` stands 13.3% (inactive); under `N#CCC(=O)NN`, 10.7% (inactive); under `c1ncc(CCCC2CCNCC2)[nH]1`, 2.3% (inactive).
As for `COc1cc(N)c(Cl)cc1C(=O)N[C@@H]1CCNCC1OC` (stereo partly drawn), the figure is 8% (inactive).
Take `Oc1c(I)cc(I)c2cccnc12`: the activity change, negative = inhibition is -8.85% (inactive) and -77.3% (active).
As for `CCOC(=O)N1CSCC1C(=O)O` (stereo not drawn), the figure is 0.0863% (inactive); as for `CCN(CC)CCCCN1c2ccccc2Oc2ccc(Cl)cc21`, -10.3% (inactive) and 12.5% (inactive).
Turning to `CC(C)O.CC(C)O.CC(C)O.[In]`, the activity change, negative = inhibition was 12.3% (inactive).
Under `C[C@@H]1O[C@@H](O[C@@H]2[C@H](Oc3cc(O)c(C(=O)CCc4ccc(O)cc4)c(O)c3)O[C@H](CO)[C@@H](O)[C@@H]2O)[C@H](O)[C@H](O)[C@H]1O` stands 5.31% (inactive).
Under `Cc1cc(CC(C)CC(C)(C)C)n(O)c(=O)c1` (stereo not drawn) stands -84.1% (active).
As for `Cc1cc(NC(=O)Nc2ccc(N(C)C)cc2)c2cc(F)cc(F)c2n1`, the figure is 31.3% (inactive); as for `COc1cc(OC)c(-c2c(OC)cc(OC)cc2OC)c(OC)c1`, -0.897% (inactive).
Regarding `NCCc1ccn[nH]1`, the activity change, negative = inhibition was 7.65% (inactive).
Under `Cc1ccc(NC(=O)c2ccc(CN3CCN(C)CC3)cc2)cc1Nc1nc(-c2cccnc2)cs1` stands 47.7% (inactive); under `CN1C2CC[C@@H]1CC(OC(=O)[C@H](CO)c1ccccc1)C2` (stereo partly drawn), 5% (inactive).
Under `O=C(O)c1ccccc1O` stands 10.4% (inactive) and 3.39% (inactive); under `COc1cc(SC)ccc1-c1nc2ccncc2[nH]1`, -3.26% (inactive).
Under `CC(=O)c1ccc(O)c(C(N)=O)c1` stands 7.8% (inactive); under `c1cc(-c2cnn3cc(-c4ccc(N5CCNCC5)cc4)cnc23)c2cccnc2c1`, -84.7% (active).
With `O=C(Nc1cccc(Cl)c1)c1ccccn1`, the activity change, negative = inhibition is 154% (inactive).
As for `N[C@H](C(=O)O)[C@@H]1CC(Cl)=NO1`, the figure is -72.2% (active); as for `CCN(CC)CCn1c(=O)c(Cc2ccc(OC)cc2)nc2ccccc21`, -5.78% (inactive); as for `CS(=O)(=O)Oc1ccc2c(NC(N)=O)c(C(=O)c3ccc(Cl)cc3Cl)oc2c1`, 6% (inactive) and -81.6% (active).
Under `Clc1ccc(C(Cn2ccnc2)OCc2c(Cl)cccc2Cl)c(Cl)c1` (stereo not drawn) stands -52.5% (inactive); under `COc1cc(/C=C/c2ccc(OC)cc2OC)cc(OC)c1`, -58.6% (inactive) and -57.8% (inactive); under `CC(=O)O[C@@H]1CC2C(C)(C)[C@H](O)CC[C@]2(C)C2CC[C@@]3(C)[C@H](c4ccoc4)OC(=O)C4OC43[C@@]21C` (stereo partly drawn), 14.1% (inactive).
Under `CC[C@H](C)[C@H](NC(=O)[C@H](Cc1ccc(O)cc1)NC(=O)[C@@H](NC(=O)[C@H](CCCN=C(N)N)NC(=O)[C@@H](N)CC(=O)O)C(C)C)C(=O)N[C@@H](Cc1cnc[nH]1)C(=O)N1CCC[C@H]1C(=O)O` stands 8.39% (inactive); under `O=C(O)[C@@H]1C[C@H]2C[C@@H](CCc3nn[nH]n3)CC[C@H]2CN1`, 15.6% (inactive).
For `COC1CCC(N(C(=O)C2CCC(C)CC2)c2cc(C3=CCCCC3)sc2C(=O)O)CC1` (stereo not drawn), the activity change, negative = inhibition was 5.25% (inactive).
On to `Cc1[nH]c(C)c(Cl)c(=O)c1Cl`, for which the activity change, negative = inhibition is -1.17% (inactive) and -3.71% (inactive).

These data come from PubChem BioAssay AID1259421 (Broad Institute, 2018).
